# Measured values as given in PubChem BioAssay (Tox21).
# Values joined by “and” are separate entries in the source; they are usually repeats but may differ in a detail not shown here. Equal values may be shown once. Records with an inconclusive call do not appear. A call without a number means that no potency is given here. Some structures have more than one record in an assay (separate samples or runs), and their calls can disagree. Active and inactive are the calls of the source. Unless noted, the call rests on the fitted dose curve; in most records, active means well fitted curve in the direction sought with a large enough effect in the repeat runs; inconclusive means weak or mixed curves; inactive means no such curve, though single readings can be large; an effect the other way counts as inactive or inconclusive.
# Experiments:
# [1] = qHTS assay to identify small molecule antagonists of the sonic hedgehog signaling (Shh) pathway (AID 1259369; calls by dose curve; further: nearly all actives have a fitted effect of over 45% in size; further: potency means the concentration at half of the fitted maximal effect)
# Outline: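 For antagonist detection, the reporter line received test compounds together with conditioned medium, incubated 24hr at 37 C, 5% CO2, then luminescence was recorded following 30min room-temperature luciferase reagent incubation.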
# [2] = molecular target: Estrogen receptor beta (Homo sapiens) (UniProt Q92731); experiment: qHTS assay to identify small molecule agonists of the estrogen receptor beta (ER-beta) signaling pathway (AID 1259377; active means well fitted activation curve with a large enough effect in the signal ratio in the repeat runs, not every such curve was filed as active; the % refers to the signal ratio)
# Outline: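 ER-beta-UAS-bla HEK293T cells in medium with 2% charcoal-stripped FBS were exposed to compounds for 16 h at 37C. Beta-lactamase reporter activity was read as fluorescence after 2 h with LiveBLAzer B/G FRET substrate at room temperature.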
# [3] = molecular target: Estrogen receptor beta (Homo sapiens) (UniProt Q92731); experiment: qHTS assay to identify small molecule antagonists of the estrogen receptor beta (ER-beta) signaling pathway (AID 1259378; active means well fitted inhibition curve with a large enough effect in the signal ratio in the repeat runs, not every such curve was filed as active; the % refers to the signal ratio; further: potency means the concentration at half of the fitted maximal effect)
# Outline: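 ER-beta-UAS-bla HEK293T (GripTite) cells in 2% charcoal-stripped FBS medium were preincubated 6 hr at 37C, dosed with compound, then stimulated with 1 nM E2 (final) for 16 hr; beta-lactamase reporter read by B/G FRET fluorescence after 2 hr substrate loading.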
# [4] = qHTS assay to identify small molecule agonists of the androgen receptor (AR) signaling pathway in the presence of an antagonist - cell viability counter screen (AID 1259379); further: nearly all actives have a fitted effect of over 25% in size; further: potency means the concentration at half of the fitted maximal effect
# Outline: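 Seed MDA-kb2 at 3,000 cells/well; incubate 5 hr, 37C, 0% CO2. Add nilutamide to 3.0uM final, then pin compounds at 15 concentrations. Incubate 16 hr. Add CellTiter-Fluor at 15 hr, read fluorescence after 1 hr.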
# [5] = qHTS assay to identify small molecule agonists of the estrogen receptor beta (ER-beta) signaling pathway - cell viability counter screen (AID 1259380); further: nearly all actives have a fitted effect of over 30% in size; further: potency means the concentration at half of the fitted maximal effect
# Outline: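 CellTiter-Glo read, 30 min RT, same wells as bla assay; cells ER-beta-UAS-bla HEK293T; 16 hr compound, 37C; medium 2% charcoal-stripped FBS.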
# [6] = qHTS assay to identify small molecule antagonists of the estrogen receptor beta (ER-beta) signaling pathway - cell viability counter screen (AID 1259382); further: nearly all actives have a fitted effect of over 55% in size; further: potency means the concentration at half of the fitted maximal effect
# Outline: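 In this multiplexed counter screen, cells were seeded at 2,000 per well in medium with 2% charcoal-stripped FBS and incubated 6 hr before compound and 1nM final E2 were added. Sixteen hours later, ATP-based luminescence reported viability.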
# [7] = qHTS assay to identify small molecule agonists or antagonists of the thyroid stimulating hormone receptor (TSHR) signaling pathway - wild type cell line counter screen (AID 1259384; calls by dose curve)
# Outline: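 Wild-type HEK293 cells were plated 18 h at 37 C/5% CO2, pin-dosed with compound plus Ro20-1724 medium, held 30 min at room temperature, then given cAMP-d2 and anti-cAMP-cryptate; fluorescence was read after 1 h. Fifteen concentrations, triplicate.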
# [8] = molecular target: Thyrotropin receptor (Homo sapiens) (UniProt P16473); experiment: qHTS assay to identify small molecule antagonists of the thyroid stimulating hormone receptor (TSHR) signaling pathway (AID 1259385; calls by dose curve; further: nearly all actives have a fitted effect of over 20% in size; further: potency means the concentration at half of the fitted maximal effect)
# Outline: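 TSHR-HEK293 cells were plated and held 18 h at 37C/5% CO2, then given compound plus Ro20-1724 and stimulated with TSH at 1.5 ng/mL final. After 30 min at room temperature, cAMP was detected with cAMP-d2/anti-cAMP-cryptate (1 h) by fluorescence.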
# [9] = qHTS assay to identify small molecule agonists of the estrogen receptor alpha (ER-alpha) signaling pathway in the presence of an antagonist - cell viability counter screen (AID 1259386);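 further: series mostly up to about 92 µM; cells exposed to compounds for 22 h at 37 °C before the viability read; nearly all actives have a fitted effect of over 30% in size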
# Outline: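 Viability counter screen using VM7Luc4E2 (full-length ER-alpha, four ERE-luciferase). The cells were treated with compounds alongside ICI-182,780 10.0nM for 22hr, and live-cell protease fluorescence was quantified with CellTiter-Fluor.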
# [10] = molecular target: Progesterone receptor (Homo sapiens) (UniProt P06401); experiment: qHTS assay to identify small molecule agonists of the progesterone receptor (PR) signaling pathway (AID 1346784; calls by dose curve; further: nearly all actives have a fitted effect of over 30% in size)
# Outline: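 PR-UAS-bla HEK 293T cells (beta-lactamase reporter under UAS) in 2% charcoal-stripped FBS, dosed with 23 nL compound after 6 hr, incubated 16hr at 37C. LiveBLAzer B/G FRET substrate added, fluorescence read after 2 hours.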
# [11] = qHTS assay to identify small molecule antagonists of the progesterone receptor (PR) signaling pathway - cell viability counter screen (AID 1346798); further: nearly all actives have a fitted effect of over 50% in size; further: potency means the concentration at half of the fitted maximal effect
# Outline: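 PR-UAS-bla HEK293T cells, 3,000/well in 2% charcoal-stripped FBS medium, dosed with compounds plus R5020 agonist and incubated 16 h at 37C. Viability then measured in the same wells by CellTiter-Glo luminescence after 30 min at RT.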
# [12] = qHTS assay to identify small molecule agonists of the progesterone receptor (PR) signaling pathway - cell viability counter screen (AID 1346799; calls by dose curve; further: nearly all actives have a fitted effect of over 45% in size; further: potency means the concentration at half of the fitted maximal effect)
# Outline: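 Counter screen in the PR-UAS-bla HEK293T wells (2% charcoal-stripped FBS, 16 h compound exposure at 37 C) after the bla read. CellTiter-Glo added, 30 min at room temperature, luminescence read as cell viability.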
# [13] = qHTS assay to identify small molecule antagonists of the TGF-beta/Smad signaling pathway - cell viability counter screen (AID 1346824); further: nearly all actives have a fitted effect of over 50% in size
# Outline: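 SBE-bla HEK 293T cells were plated overnight at 37 C, then given compounds in DMSO plus TGF-beta1 (added as 0.25 ng/mL solution) for 5 hr. After the bla read, CellTiter-Glo was added to the same wells and luminescence read after 30 min at room temperature.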
# [14] = qHTS assay to identify small molecule agonists of the TGF-beta/Smad signaling pathway - cell viability counter screen (AID 1346829); further: top concentration of the series differs between compounds; nearly all actives have a fitted effect of over 45% in size
# Outline: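 Cytotoxicity counter screen: CellTiter-Glo luminescence (30 min, room temperature) measured in the SBE-bla HEK 293T reporter wells after 5 hr compound treatment at 37 C and the 2 hr substrate step.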
# [15] = qHTS assay to identify small molecule agonists of the TGF-beta/Smad signaling pathway (AID 1346859; active means well fitted activation curve with a large enough effect in the signal ratio in the repeat runs, not every such curve was filed as active; the % refers to the signal ratio; further: series mostly up to about 77 µM)
# Outline: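 SBE-bla HEK293T cells plated overnight, then compound exposure for 5 h at 37 C. Beta-lactamase reporter read with LiveBLAzer B/G FRET substrate after 2 h at room temperature, fluorescence at 405 nm excitation, 460/530 nm emission.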
# [16] = molecular target: Thyrotropin-releasing hormone receptor (Homo sapiens) (UniProt P34981); experiment: qHTS assay to identify small molecule antagonists of the thyrotropin-releasing hormone receptor (TRHR) signaling pathway (AID 1346877; active means well fitted inhibition curve with a large enough effect in the repeat runs, not every such curve was filed as active; further: series mostly up to about 51 µM)
# Outline: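 Following an 18 h incubation at 37 °C and a 2 h calcium dye load, TRHR-HEK293 cells were exposed to compound (5 min, room temperature) and challenged with TRH, 1 nM final.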
# [17] = molecular target: Thyrotropin-releasing hormone receptor (Homo sapiens) (UniProt P34981); experiment: qHTS assay to identify small molecule agonists of the thyrotropin-releasing hormone receptor (TRHR) signaling pathway (AID 1346891; calls by dose curve; further: series mostly up to about 58 µM)
# Outline: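 HEK293 cells expressing TRHR plated 18 h at 37 C/5% CO2, calcium dye-loaded 2 h at 37 C, then compound added (agonist mode); kinetic calcium fluorescence read 3 min at 1 s intervals; 15 concentrations in triplicate.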
# [18] = molecular target: Estrogen receptor (Homo sapiens) (UniProt P03372); experiment: qHTS assay to identify small molecule agonists of the estrogen receptor alpha (ER-alpha) signaling pathway in the presence of an antagonist (AID 1259383; calls by dose curve; further: nearly all actives have a fitted effect of over 15% in size; further: potency means the concentration at half of the fitted maximal effect; on activation: top concentration of the series differs between compounds)
# Outline: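 Stably transfected VM7Luc4E2 reporter cells, kept 5 days in charcoal-stripped serum, received ICI-182,780 at 10.0nM final before compound addition. Following 22hr incubation at 37C and 5% CO2, luciferase signal was read by luminescence.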
# [19] = molecular target: Progesterone receptor (Homo sapiens) (UniProt P06401); experiment: qHTS assay to identify small molecule antagonists of the progesterone receptor (PR) signaling pathway (AID 1346795; active means well fitted inhibition curve with a large enough effect in the signal ratio in the repeat runs, not every such curve was filed as active; the % refers to the signal ratio)
# Outline: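 PR-UAS-bla HEK293T cells with beta-lactamase reporter under UAS control, in 2% charcoal-stripped FBS, treated with compounds plus 1 nM promegestone (R5020, final) for 16 hr at 37C. Read-out: FRET beta-lactamase substrate fluorescence after 2 hr at room temperature.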
# [20] = molecular target: Androgen receptor (Homo sapiens) (UniProt P10275); experiment: qHTS assay to identify small molecule agonists of the androgen receptor (AR) signaling pathway in the presence of an antagonist (AID 1259381; calls by dose curve; further: nearly all actives have a fitted effect of over 15% in size)
# Outline: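 Test compounds at 15 concentrations were incubated for 16hr with MDA-kb2 reporter cells in presence of 3.0uM nilutamide (final). Signal: ONE-Glo luciferase luminescence.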
# Sequence of Androgen receptor (Homo sapiens) (P10275 whole entry, looked up): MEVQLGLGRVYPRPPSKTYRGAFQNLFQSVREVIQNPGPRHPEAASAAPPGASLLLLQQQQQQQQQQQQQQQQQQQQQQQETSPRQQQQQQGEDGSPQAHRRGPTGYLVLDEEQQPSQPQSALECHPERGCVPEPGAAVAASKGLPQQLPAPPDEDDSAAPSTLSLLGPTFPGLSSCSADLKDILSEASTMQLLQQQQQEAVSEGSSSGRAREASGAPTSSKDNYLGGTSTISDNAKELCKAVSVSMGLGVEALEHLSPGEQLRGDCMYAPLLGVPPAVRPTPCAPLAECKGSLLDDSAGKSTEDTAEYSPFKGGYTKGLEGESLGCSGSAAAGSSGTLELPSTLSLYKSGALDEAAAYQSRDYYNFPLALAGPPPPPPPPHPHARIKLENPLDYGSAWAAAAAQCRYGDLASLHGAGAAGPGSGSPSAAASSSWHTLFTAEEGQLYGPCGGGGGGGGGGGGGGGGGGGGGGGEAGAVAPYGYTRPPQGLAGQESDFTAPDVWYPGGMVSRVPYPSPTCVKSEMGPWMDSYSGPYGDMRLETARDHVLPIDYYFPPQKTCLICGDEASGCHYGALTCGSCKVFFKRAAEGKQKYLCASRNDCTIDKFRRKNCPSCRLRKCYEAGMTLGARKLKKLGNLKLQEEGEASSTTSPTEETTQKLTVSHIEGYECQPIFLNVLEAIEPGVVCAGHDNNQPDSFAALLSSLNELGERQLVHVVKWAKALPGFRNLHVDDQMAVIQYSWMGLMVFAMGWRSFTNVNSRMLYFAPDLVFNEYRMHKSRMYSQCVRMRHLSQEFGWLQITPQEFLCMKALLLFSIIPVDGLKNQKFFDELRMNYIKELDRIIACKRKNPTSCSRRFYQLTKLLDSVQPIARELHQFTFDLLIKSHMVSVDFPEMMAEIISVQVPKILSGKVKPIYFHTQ
# Sequence of Estrogen receptor (Homo sapiens) (P03372 whole entry, looked up): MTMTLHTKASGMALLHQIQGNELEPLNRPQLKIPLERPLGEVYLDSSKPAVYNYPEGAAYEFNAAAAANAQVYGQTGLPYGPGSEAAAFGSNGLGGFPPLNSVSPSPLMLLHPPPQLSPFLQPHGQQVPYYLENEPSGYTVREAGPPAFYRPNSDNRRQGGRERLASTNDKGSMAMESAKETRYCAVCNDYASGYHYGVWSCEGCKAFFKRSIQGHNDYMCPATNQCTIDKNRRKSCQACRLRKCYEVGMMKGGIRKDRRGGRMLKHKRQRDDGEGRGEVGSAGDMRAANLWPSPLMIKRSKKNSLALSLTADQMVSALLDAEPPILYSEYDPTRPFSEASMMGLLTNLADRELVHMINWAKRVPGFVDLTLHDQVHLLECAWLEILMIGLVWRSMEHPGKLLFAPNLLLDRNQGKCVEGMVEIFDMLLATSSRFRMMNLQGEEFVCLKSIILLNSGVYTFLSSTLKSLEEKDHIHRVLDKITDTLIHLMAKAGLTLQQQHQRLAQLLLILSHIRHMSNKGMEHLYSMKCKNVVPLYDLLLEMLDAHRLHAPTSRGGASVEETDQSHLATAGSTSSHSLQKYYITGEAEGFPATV
# Sequence of Thyrotropin-releasing hormone receptor (Homo sapiens) (P34981 whole entry, looked up): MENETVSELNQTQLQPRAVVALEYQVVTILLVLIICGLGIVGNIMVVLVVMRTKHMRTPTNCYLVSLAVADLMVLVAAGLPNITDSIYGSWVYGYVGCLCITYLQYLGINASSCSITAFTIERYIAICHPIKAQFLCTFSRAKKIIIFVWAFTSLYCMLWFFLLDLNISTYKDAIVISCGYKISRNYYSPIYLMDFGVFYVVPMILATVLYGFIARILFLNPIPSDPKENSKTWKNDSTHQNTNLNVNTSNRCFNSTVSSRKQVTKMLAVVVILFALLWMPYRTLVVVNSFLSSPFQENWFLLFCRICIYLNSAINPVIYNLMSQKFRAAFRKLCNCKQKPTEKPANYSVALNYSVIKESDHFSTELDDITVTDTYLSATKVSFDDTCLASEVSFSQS
# Sequence of Estrogen receptor beta (Homo sapiens) (Q92731 whole entry, looked up): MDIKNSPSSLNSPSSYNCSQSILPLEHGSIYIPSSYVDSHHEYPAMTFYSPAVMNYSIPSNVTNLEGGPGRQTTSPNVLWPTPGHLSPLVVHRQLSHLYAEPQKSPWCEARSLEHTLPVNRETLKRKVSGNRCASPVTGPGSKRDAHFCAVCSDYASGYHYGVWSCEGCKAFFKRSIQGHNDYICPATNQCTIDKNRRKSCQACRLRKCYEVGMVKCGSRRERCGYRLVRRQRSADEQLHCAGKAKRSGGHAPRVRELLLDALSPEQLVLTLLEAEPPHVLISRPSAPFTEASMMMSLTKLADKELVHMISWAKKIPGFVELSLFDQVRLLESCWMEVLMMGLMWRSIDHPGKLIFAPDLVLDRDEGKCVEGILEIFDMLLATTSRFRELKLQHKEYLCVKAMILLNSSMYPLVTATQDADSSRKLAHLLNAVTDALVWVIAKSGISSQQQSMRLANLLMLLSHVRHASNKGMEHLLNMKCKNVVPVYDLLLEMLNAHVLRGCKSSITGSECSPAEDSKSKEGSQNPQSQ
# Sequence of Thyrotropin receptor (Homo sapiens) (P16473 whole entry, looked up): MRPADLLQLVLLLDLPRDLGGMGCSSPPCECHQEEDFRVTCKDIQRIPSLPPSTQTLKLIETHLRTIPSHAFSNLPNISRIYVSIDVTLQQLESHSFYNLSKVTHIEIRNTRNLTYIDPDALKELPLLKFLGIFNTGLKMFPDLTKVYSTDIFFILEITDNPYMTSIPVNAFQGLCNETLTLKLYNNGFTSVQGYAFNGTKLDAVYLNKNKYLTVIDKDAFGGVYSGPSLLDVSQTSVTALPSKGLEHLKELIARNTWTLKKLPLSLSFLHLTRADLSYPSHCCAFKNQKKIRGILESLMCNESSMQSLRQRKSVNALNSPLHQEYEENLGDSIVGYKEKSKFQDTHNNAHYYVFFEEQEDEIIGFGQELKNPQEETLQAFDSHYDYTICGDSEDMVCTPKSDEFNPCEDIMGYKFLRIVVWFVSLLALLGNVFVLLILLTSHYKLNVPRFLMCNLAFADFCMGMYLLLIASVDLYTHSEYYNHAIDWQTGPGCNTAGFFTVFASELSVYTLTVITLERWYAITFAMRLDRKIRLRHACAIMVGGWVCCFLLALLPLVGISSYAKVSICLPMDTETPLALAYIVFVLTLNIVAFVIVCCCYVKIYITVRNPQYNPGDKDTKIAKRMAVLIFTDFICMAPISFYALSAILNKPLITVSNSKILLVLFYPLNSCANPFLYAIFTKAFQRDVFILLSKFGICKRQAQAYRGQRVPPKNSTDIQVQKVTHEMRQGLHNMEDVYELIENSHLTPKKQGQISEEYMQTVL
# Sequence of Progesterone receptor (Homo sapiens) (P06401 whole entry, looked up): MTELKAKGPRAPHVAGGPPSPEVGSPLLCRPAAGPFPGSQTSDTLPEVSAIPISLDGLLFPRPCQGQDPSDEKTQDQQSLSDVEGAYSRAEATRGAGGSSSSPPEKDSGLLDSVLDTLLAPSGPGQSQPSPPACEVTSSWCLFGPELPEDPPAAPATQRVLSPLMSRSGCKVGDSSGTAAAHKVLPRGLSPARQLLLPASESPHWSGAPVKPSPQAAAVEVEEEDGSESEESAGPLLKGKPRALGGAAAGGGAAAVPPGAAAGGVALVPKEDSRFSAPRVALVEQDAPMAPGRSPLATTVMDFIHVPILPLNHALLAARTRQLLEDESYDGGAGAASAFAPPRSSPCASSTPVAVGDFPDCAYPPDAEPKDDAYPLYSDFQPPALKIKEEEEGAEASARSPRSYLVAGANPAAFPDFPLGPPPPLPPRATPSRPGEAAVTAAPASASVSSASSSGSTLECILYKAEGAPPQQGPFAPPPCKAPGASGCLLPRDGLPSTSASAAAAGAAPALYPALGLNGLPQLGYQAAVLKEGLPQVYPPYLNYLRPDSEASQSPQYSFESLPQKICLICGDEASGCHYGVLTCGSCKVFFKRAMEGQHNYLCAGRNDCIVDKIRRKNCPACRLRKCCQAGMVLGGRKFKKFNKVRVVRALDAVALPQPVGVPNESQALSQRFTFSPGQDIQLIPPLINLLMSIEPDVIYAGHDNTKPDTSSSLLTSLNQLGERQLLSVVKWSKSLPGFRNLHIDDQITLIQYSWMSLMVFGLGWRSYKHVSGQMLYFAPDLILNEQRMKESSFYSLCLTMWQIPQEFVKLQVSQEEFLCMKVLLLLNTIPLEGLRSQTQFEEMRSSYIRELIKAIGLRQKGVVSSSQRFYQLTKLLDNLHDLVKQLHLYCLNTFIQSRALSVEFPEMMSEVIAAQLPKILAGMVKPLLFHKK
SMILES,Potency [1],outcome [2],Potency [3],Potency [4],Potency [5],Potency [6],Potency [7],Potency [8],Potency [9],Potency [10],Potency [11],Potency [12],Potency [13],Potency [14],outcome [15],Potency [16],Potency [17],Potency [18],Potency [19],Potency [20]
Cc1cc(C(C)(C)C)c(O)c(C(C)(C)C)c1,inactive,inactive,inactive,inactive,inactive,inactive,inactive,inactive,inactive,inactive,inactive,inactive,inactive,inactive,inactive,inactive,inactive,–,–,–
CCn1c2ccccc2c2cc(N)ccc21,15.2 µM (active) and inactive,inactive,inactive,–,17.1 µM (active) and 15.4 µM (active),inactive,inactive,inactive,inactive,inactive,inactive,inactive,inactive,inactive,–,inactive,inactive,inactive,–,–
C[N+]1([O-])CCOCC1,inactive,inactive,inactive,inactive,inactive,inactive,inactive,–,inactive,inactive,inactive,inactive,inactive,inactive,inactive,inactive,inactive,–,–,–
CCC(CO)(CO)COCC(CC)(CO)CO,inactive,inactive,inactive,inactive,inactive,inactive,inactive,inactive,inactive,inactive,inactive,inactive,inactive,–,inactive,inactive,inactive,–,inactive,–
CC(N)=O,inactive,inactive,–,inactive,inactive,inactive,inactive,inactive,inactive,inactive,inactive,–,inactive,inactive,inactive,inactive,inactive,–,inactive,–
CC(C)CCOC(=O)c1ccc(N(C)C)cc1,inactive,inactive,–,inactive,inactive,inactive,inactive,–,–,inactive,inactive,inactive,inactive,inactive,inactive,inactive,inactive,2.98 µM (active),inactive,–
O=C(O)c1cc(Cl)cc(Cl)c1,inactive,inactive,inactive,inactive,inactive,inactive,inactive,–,inactive,inactive,inactive,inactive,inactive,inactive,–,inactive,inactive,inactive,–,–
N[C@@H]1CONC1=O,inactive,inactive,inactive,inactive,inactive,inactive,inactive,–,inactive,inactive,inactive,inactive,inactive,inactive,–,–,–,–,–,–
O=C(O)CCc1ccccc1,inactive,inactive,inactive,inactive,inactive,inactive,inactive,–,inactive,inactive,inactive,inactive,inactive,inactive,–,inactive,inactive,–,inactive,–
CCCCC(CC)COC(=O)CC(C(=O)OCC(CC)CCCC)S(=O)(=O)O (stereo not given),inactive,inactive,–,inactive,26.3 µM (active) and 30.6 µM (active),29.5 µM (active) and 27.3 µM (active),–,–,inactive,inactive,–,29.5 µM (active),–,inactive,inactive,inactive,inactive,inactive,–,–
Cc1cccc([N+](=O)[O-])c1C(=O)O,inactive,inactive,inactive,inactive,inactive,inactive,inactive,–,inactive,inactive,inactive,inactive,inactive,inactive,–,–,–,inactive,–,–
Cc1ccnc2c1NC(=O)c1cccnc1N2C1CC1,inactive,inactive,inactive,inactive,inactive,inactive,inactive,inactive,inactive,inactive,inactive,inactive,inactive,–,–,inactive,inactive,–,inactive,–
Nc1cc(Cl)c(-c2cc(Cl)c(N)cc2Cl)cc1Cl,1.09 µM (active) and 864 nM (active),–,8.63 µM (active),54.4 µM (active) and 48.6 µM (active),21.7 µM (active) and 24.3 µM (active),17.2 µM (active) and 27.3 µM (active),inactive,–,inactive,–,38.5 µM (active) and 43.3 µM (active),30.6 µM (active) and 21.7 µM (active),–,–,inactive,inactive,inactive,inactive,–,inactive
Cc1occc(=O)c1OC(=O)C(C)C,inactive,inactive,–,inactive,inactive,inactive,inactive,inactive,inactive,inactive,inactive,inactive,inactive,–,–,inactive,inactive,–,inactive,–
CCN(CC)CCOc1ccc(/C(=C(\Cl)c2ccccc2)c2ccccc2)cc1,17.6 µM (active),–,0.266 µM (active),44.2 µM (active) and 29.8 µM (active),49.6 µM (active) and 29.8 µM (active),44.2 µM (active) and 29.8 µM (active),inactive,29.8 µM (active),inactive,–,–,–,inactive,–,–,–,–,–,–,inactive
